Measurements as given in PubChem BioAssay (NCATS).
Results filed as inconclusive are left out. Active and inactive are the calls of the source. Unless noted, the call rests on the fitted dose curve.

Experiments:
[1] = qHTS for Inhibitors of the Functional Ribonucleoprotein Complex (vRNP) of Lassa (LASV) Arenavirus: LASV Primary Screen - GLuc reporter signal (AID 1347082; calls by dose curve; tested in HEK293 reporter line; further: nearly all actives have a fitted effect of over 60% in size)
[2] = qHTS for Inhibitors of the Functional Ribonucleoprotein Complex (vRNP) of Lassa (LASV) Arenavirus: Viability assay - alamar blue signal for LASV Primary Screen (AID 1347083; calls by dose curve; tested in HEK293 reporter line; further: nearly all actives have a fitted effect of over 80% in size)
[3] = qHTS for Inhibitors of the Functional Ribonucleoprotein Complex (vRNP) of Lymphocytic Choriomeningitis Arenaviruses (LCMV): Viability assay - alamar blue signal for LCMV Primary Screen (AID 1347085; calls by dose curve; tested in HEK293 reporter line; further: nearly all actives have a fitted effect of over 80% in size)
[4] = biological target: Nucleoprotein (Lymphocytic choriomeningitis virus (strain Armstrong)) (UniProt P09992); experiment: qHTS for Inhibitors of the Functional Ribonucleoprotein Complex (vRNP) of Lymphocytic Choriomeningitis Arenaviruses (LCMV): LCMV Primary Screen - GLuc reporter signal (AID 1347086); further: nearly all actives have a fitted effect of over 70% in size

Measured: Potency
Further: series mostly up to about 57 µM.

Sequence of Nucleoprotein (Lymphocytic choriomeningitis virus (strain Armstrong)) (P09992 whole entry, looked up): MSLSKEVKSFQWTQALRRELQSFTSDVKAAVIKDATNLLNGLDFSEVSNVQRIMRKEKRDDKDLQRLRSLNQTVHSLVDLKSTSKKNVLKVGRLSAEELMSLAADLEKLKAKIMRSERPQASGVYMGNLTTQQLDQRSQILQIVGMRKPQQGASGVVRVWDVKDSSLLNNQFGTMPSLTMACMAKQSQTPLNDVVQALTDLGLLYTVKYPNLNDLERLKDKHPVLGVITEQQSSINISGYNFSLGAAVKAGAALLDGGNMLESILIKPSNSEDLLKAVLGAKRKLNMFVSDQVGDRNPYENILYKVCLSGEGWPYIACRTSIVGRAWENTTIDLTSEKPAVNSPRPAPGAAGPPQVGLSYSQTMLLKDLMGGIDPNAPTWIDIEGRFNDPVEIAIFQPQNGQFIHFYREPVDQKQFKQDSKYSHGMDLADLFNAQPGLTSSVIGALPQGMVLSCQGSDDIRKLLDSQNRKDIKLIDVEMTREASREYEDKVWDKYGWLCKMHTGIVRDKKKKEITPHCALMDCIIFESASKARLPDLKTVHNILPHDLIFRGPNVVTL

C[C@]12CCC(=O)C=C1CC[C@@H]1[C@@H]2[C@@H](O)C[C@@]2(C)[C@H]1CC[C@]2(O)C(=O)COC(=O)CCC(=O)O
inactive: [1] | [2] | [3] | [4]

Cn1c([N+](=O)[O-])cnc1COC(N)=O
inactive: [1] | [2] | [3] | [4]

NCCCC[C@H](N[C@@H](CCc1ccccc1)C(=O)O)C(=O)N1CCC[C@H]1C(=O)O
inactive: [1] | [2] | [3] | [4]

CC(C)[N+](C)(C)CC(O)COc1cccc2ccccc12 (stereo not given)
inactive: [1] | [2] | [3] | [4]

CCN(CC)C(C)CN1c2ccccc2Sc2ccccc21 (stereo not given)
inactive: [1] | [2] | [3] | [4]

CC(=O)OCC(=O)[C@@]1(O)[C@H](C)C[C@H]2[C@@H]3CCC4=CC(=O)C=C[C@]4(C)[C@@]3(F)[C@@H](O)C[C@@]21C
inactive: [1] | [2] | [3] | [4]

O=C(O)c1ccccc1C(=O)Nc1ccc(S(=O)(=O)Nc2nccs2)cc1
inactive: [1] | [2] | [3] | [4]

NC/C=C/C(=O)O
inactive: [1] | [2] | [3] | [4]

O=C(COCCOCCOCC(=O)Nc1c(I)cc(I)c(C(=O)O)c1I)Nc1c(I)cc(I)c(C(=O)O)c1I
inactive: [1] | [2] | [3] | [4]

NC1CCN(c2nc3c(cc2F)c(=O)c(C(=O)O)cn3-c2ccc(F)cc2F)C1 (stereo not given)
inactive: [1] | [2] | [3] | [4]

CC(NN)c1ccccc1 (stereo not given)
inactive: [1] | [2] | [3] | [4]

CCS(=O)(=O)c1ccc(OC)c(C(=O)OC)c1
inactive: [1] | [2] | [3] | [4]

CNCCCC12CCC(c3ccccc31)c1ccccc12
inactive: [1] | [2] | [3] | [4]

CCS(=O)(=O)CCn1c([N+](=O)[O-])cnc1C
inactive: [1] | [2] | [3] | [4]

C#C[C@]1(O)CC[C@H]2[C@@H]3CCC4=CC(=O)CC[C@@H]4[C@H]3CC[C@@]21CC
inactive: [1] | [2] | [3] | [4]

NS(=O)(=O)c1cc2c(cc1Cl)NC(C(Cl)Cl)NS2(=O)=O (stereo not given)
inactive: [1] | [2] | [3] | [4]

C[C@]12C=CC(=O)C=C1CC[C@@H]1[C@@H]2C(=O)C[C@@]2(C)[C@H]1CC[C@]2(O)C(=O)CO
inactive: [1] | [2] | [3] | [4]

Cc1ccc(C(C)C)cc2c(C)ccc1-2
inactive: [1] | [2] | [3] | [4]

COc1ccc(/C=N/NC(=O)c2ccncc2)cc1OC
inactive: [1] | [2] | [3] | [4]

O=C(OCC1(COC(=O)c2cccnc2)CCCC(COC(=O)c2cccnc2)(COC(=O)c2cccnc2)C1O)c1cccnc1
inactive: [1] | [2] | [3] | [4]

Nc1ncnc2c1ncn2[C@@H]1O[C@H](COP(=O)(O)O)[C@@H](O)[C@H]1O
inactive: [1] | [2] | [3] | [4]

COc1cc2c(Nc3ccc(Br)cc3F)ncnc2cc1OCC1CCN(C)CC1
inactive: [1] | [2] | [3] | [4]

CCNC(=O)/C=C/c1cccc(Br)c1
inactive: [1] | [2] | [3] | [4]

NC(=O)CC[C@@H]1NC(=O)[C@H](Cc2ccccc2)NC(=O)[C@H](Cc2ccc(O)cc2)NC(=O)CCSSC[C@@H](C(=O)N2CCC[C@H]2C(=O)N[C@@H](CCCN=C(N)N)C(=O)NCC(N)=O)NC(=O)[C@H](CC(N)=O)NC1=O
inactive: [1] | [2] | [3] | [4]

CC(C)(Oc1ccc(C2CC2(Cl)Cl)cc1)C(=O)O (stereo not given)
inactive: [1] | [2] | [3] | [4]

Cc1ccccc1C(=O)N1CC/C(=N\OS(=O)(=O)O)c2ccc(Cl)cc21
inactive: [1] | [2] | [3] | [4]

CC(=O)Nc1ccc(OCC(O)CNC(C)C)cc1 (stereo not given)
inactive: [1] | [2] | [3] | [4]

CC(C)(C)NC[C@H](O)COc1cccc2c1CCCC2=O
inactive: [1] | [2] | [3] | [4]

CC1CCN(CCCC(=O)c2ccc(F)cc2)CC1
inactive: [1] | [2] | [3] | [4]

CNNCc1ccc(C(=O)NC(C)C)cc1
inactive: [1] | [2] | [3] | [4]

CC(C)CCOC(=O)c1ccc(N(C)C)cc1
inactive: [1] | [2] | [3] | [4]

CCC(C(=O)OCCN(CC)CC)c1ccccc1 (stereo not given)
inactive: [1] | [2] | [3] | [4]

N#Cc1ccc(C(c2ccc(C#N)cc2)n2cncn2)cc1
inactive: [1] | [2] | [3] | [4]

COc1ccc(/C(C)=C/C(=O)O)c(OC)c1
inactive: [1] | [2] | [3] | [4]

O=[N+]([O-])c1cncn1CCN1CCOCC1
inactive: [1] | [2] | [3] | [4]
